According to the supplement of paper PMC6411743:
± gives the standard deviation of the averaged measurements. For part of these data: Of roughly 5,400 targets only a part is listed; those with the largest changes were picked by preference. For part of these data: Targets with the largest changes are over-represented here; the source holds about 6,500 in all.

Key:
guanosine triphosphate = compound: Nc1nc2c(ncn2[C@@H]2O[C@H](COP(=O)(O)OP(=O)(O)OP(=O)(O)O)[C@@H](O)[C@H]2O)c(=O)[nH]1 [guanosine triphosphate]; assay: NP40-soluble protein abundance relative to vehicle (solubility fold change) (ratio); higher = more soluble protein in presence of GTP
Outline: (§1)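 Each value is a fold change relative to the detergent-processed vehicle, calculated per replicate from vsn-normalised intensities. Jurkat crude lysate received eight concentrations (0.1 to 10 mM) for 10 min at room temperature and 3 min at 37 °C, then was solubilised in 0.8% NP40 with benzonase (60 min, 4 °C). The ultracentrifuged supernatant was TMT-labelled and run by LC-MS/MS in three independent experiments.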

adenosine triphosphate = compound: Nc1ncnc2c1ncn2[C@@H]1O[C@H](COP(=O)(O)OP(=O)(O)OP(=O)(O)O)[C@@H](O)[C@H]1O [adenosine triphosphate]; assay: NP40-soluble protein abundance relative to vehicle (solubility fold change) (ratio); higher = more soluble protein in presence of ATP
Outline: as §1

UniProt Q99996, sequence (Q99996 whole entry, one chain of several): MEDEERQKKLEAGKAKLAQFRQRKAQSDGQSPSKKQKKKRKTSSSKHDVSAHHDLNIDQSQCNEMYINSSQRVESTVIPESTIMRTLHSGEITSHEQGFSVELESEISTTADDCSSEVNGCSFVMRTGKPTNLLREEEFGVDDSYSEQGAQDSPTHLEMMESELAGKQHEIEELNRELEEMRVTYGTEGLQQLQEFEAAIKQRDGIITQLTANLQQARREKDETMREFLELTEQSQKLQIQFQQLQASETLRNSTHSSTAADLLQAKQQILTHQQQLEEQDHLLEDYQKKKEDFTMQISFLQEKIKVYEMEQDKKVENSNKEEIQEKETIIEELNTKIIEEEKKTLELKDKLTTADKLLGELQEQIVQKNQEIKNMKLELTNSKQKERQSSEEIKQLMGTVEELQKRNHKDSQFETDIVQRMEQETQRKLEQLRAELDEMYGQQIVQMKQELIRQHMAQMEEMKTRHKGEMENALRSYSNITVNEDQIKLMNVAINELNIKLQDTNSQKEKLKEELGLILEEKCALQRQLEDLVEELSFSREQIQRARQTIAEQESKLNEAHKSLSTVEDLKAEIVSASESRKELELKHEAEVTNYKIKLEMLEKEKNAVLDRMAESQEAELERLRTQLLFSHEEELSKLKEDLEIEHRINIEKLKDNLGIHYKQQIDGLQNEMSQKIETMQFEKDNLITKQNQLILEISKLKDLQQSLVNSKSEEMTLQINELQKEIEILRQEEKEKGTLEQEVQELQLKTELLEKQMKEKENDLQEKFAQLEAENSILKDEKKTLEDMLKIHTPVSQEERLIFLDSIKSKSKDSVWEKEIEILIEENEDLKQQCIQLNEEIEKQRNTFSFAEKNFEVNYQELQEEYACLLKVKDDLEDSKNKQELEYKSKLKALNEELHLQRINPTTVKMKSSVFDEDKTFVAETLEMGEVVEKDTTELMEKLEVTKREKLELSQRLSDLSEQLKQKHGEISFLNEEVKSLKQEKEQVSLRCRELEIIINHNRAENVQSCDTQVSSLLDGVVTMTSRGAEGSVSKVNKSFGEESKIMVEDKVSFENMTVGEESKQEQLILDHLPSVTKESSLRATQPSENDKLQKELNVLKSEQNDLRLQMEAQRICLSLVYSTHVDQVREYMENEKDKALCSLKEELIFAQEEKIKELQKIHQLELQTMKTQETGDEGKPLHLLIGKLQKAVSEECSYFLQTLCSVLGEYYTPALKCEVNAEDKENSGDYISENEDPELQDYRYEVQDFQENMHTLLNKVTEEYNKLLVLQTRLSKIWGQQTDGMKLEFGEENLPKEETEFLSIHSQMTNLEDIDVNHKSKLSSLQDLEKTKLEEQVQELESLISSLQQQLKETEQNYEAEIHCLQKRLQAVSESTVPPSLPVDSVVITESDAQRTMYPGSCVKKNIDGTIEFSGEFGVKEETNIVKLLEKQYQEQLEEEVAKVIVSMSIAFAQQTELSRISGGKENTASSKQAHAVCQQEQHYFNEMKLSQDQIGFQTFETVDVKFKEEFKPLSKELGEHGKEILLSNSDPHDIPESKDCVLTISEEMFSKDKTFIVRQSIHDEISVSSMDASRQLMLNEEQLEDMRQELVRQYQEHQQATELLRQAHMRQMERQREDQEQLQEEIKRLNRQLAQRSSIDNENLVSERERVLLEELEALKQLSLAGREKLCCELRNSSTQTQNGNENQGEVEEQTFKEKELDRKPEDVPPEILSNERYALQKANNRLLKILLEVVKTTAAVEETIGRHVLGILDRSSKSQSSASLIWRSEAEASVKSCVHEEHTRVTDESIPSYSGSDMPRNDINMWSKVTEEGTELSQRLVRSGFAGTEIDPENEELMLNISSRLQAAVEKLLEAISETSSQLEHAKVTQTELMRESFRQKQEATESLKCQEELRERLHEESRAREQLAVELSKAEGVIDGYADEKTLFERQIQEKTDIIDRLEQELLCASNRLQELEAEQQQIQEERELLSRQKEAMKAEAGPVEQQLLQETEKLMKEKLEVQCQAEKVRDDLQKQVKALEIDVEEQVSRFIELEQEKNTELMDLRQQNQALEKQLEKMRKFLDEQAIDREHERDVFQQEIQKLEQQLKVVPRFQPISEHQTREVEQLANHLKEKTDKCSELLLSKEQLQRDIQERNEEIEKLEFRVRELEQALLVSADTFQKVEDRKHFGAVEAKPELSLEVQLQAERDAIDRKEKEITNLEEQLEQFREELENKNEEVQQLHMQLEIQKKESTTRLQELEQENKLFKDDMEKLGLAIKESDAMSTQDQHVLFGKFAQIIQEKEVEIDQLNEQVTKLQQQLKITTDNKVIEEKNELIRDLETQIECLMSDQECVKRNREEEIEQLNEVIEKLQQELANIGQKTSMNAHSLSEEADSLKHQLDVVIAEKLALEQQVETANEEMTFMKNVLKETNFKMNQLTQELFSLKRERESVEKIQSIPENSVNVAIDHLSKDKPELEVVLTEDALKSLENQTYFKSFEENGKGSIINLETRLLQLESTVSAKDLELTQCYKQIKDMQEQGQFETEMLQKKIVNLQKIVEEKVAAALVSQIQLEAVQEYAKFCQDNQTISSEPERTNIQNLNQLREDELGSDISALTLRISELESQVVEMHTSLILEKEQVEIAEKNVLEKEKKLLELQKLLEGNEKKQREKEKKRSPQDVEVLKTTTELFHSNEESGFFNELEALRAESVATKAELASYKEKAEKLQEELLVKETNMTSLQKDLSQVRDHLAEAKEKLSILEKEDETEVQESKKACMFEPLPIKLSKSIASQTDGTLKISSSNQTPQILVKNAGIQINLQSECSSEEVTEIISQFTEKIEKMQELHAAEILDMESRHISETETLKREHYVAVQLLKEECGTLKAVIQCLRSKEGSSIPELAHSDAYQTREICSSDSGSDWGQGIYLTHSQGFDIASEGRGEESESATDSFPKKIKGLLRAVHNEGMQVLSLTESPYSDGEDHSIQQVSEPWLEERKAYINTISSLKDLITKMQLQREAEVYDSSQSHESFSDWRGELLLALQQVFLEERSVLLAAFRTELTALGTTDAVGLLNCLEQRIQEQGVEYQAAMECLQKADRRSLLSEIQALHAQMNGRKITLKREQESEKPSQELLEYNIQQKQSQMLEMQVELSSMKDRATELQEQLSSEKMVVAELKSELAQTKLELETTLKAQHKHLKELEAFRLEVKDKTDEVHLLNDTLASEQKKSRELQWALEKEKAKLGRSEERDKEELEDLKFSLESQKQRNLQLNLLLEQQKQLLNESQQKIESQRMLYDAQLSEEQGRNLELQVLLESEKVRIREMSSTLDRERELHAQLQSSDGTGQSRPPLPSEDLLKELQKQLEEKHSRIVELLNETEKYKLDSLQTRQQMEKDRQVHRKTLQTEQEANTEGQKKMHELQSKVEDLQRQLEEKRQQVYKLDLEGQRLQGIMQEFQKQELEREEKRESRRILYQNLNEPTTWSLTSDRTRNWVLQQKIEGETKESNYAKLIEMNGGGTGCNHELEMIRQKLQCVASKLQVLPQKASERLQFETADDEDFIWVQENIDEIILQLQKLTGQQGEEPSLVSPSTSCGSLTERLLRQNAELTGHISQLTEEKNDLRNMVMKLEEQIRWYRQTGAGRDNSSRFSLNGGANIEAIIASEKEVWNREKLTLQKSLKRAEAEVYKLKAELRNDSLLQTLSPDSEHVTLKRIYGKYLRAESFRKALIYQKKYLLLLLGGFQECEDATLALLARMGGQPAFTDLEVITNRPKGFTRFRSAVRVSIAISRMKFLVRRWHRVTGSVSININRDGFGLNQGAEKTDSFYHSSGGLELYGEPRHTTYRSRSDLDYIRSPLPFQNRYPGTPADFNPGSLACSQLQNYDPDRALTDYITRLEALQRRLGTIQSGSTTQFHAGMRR
UniProt P53365, sequence (P53365 whole entry, one chain of several): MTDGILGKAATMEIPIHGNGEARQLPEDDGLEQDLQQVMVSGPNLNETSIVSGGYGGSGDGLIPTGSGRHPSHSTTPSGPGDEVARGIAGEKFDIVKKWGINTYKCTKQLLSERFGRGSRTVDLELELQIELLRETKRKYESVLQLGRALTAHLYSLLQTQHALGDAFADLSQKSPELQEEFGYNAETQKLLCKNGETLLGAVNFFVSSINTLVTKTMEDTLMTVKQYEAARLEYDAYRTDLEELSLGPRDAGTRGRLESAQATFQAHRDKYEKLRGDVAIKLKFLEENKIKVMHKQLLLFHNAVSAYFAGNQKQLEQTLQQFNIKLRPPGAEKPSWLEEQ
UniProt Q8NEW0, sequence (Q8NEW0 whole entry, one chain of several): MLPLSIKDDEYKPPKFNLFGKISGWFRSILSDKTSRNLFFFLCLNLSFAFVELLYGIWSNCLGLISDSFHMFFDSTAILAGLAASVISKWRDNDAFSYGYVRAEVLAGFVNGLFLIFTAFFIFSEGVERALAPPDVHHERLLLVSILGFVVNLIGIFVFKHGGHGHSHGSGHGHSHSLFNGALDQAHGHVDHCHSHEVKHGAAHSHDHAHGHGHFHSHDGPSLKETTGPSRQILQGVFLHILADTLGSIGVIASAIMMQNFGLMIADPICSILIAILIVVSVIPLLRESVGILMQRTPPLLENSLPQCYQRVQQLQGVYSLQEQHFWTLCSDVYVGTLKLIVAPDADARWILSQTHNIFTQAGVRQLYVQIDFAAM
UniProt Q6UW02, sequence (Q6UW02 whole entry, one chain of several): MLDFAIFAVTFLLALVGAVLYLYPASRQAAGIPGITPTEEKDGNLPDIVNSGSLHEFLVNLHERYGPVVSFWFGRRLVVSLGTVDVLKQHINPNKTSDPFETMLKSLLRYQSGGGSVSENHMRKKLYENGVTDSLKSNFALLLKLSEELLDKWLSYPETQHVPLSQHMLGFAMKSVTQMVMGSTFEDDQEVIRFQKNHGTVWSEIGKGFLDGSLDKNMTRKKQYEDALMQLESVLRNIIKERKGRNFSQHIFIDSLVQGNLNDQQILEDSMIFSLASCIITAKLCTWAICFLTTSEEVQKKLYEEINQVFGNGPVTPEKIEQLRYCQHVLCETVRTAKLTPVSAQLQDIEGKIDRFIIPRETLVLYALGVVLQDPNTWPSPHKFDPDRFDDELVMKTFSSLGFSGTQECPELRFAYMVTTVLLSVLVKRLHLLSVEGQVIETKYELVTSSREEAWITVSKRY

Target	NP40-soluble protein abundance (guanosine triphosphate; concentration: 0.1mM)	NP40-soluble protein abundance (guanosine triphosphate; concentration: 0.5mM)	NP40-soluble protein abundance (guanosine triphosphate; concentration: 1mM)	NP40-soluble protein abundance (guanosine triphosphate; concentration: 2mM)	NP40-soluble protein abundance (guanosine triphosphate; concentration: 4mM)	NP40-soluble protein abundance (guanosine triphosphate; concentration: 6mM)	NP40-soluble protein abundance (guanosine triphosphate; concentration: 8mM)	NP40-soluble protein abundance (guanosine triphosphate; concentration: 10mM)	NP40-soluble protein abundance (adenosine triphosphate; concentration: 1mM)	NP40-soluble protein abundance (adenosine triphosphate; concentration: 2mM)	NP40-soluble protein abundance (adenosine triphosphate; concentration: 4mM)	NP40-soluble protein abundance (adenosine triphosphate; concentration: 6mM)	NP40-soluble protein abundance (adenosine triphosphate; concentration: 8mM)	NP40-soluble protein abundance (adenosine triphosphate; concentration: 10mM)
E9PG35|E9PHF7|F5GYT8|Q96RQ3|G5E9X5 (UniProt Q96RQ3)	1.04 ± 0.093	1.07 ± 0.078	1.02 ± 0.16	1.08 ± 0.11	1.09 ± 0.15	1.08 ± 0.077	1.05 ± 0.19	1.03 ± 0.13						
B0YIW6|P48444 (UniProt P48444)	1.06 ± 0.053	1.08 ± 0.078	1.02 ± 0.066	1.01 ± 0.11	1.02 ± 0.1	1.01 ± 0.083	0.975 ± 0.059	0.933 ± 0.067						
G3XAG1|Q96ME7|Q96ME7-3 (UniProt Q96ME7)	1.1 ± 0.013	1.17 ± 0.055	1.27 ± 0.04	1.445 ± 0.014	1.74 ± 0.059	1.88 ± 0.079	2.01 ± 0.13	2.17 ± 0.081						
C9J050|C9JEJ2|P49585 (UniProt P49585)	1.01 ± 0.094	0.986 ± 0.078	0.953 ± 0.074	0.945 ± 0.077	0.992 ± 0.073	0.942 ± 0.058	0.942 ± 0.079	0.936 ± 0.054						
UniProt Q9UHB6|F8VQE1|Q9UHB6-2									1.05 ± 0.14	1.16 ± 0.14	1.35 ± 0.16	1.56 ± 0.21	1.62 ± 0.12	1.86 ± 0.18
G5E953|Q13615|Q13615-2|Q13615-3 (UniProt Q13615)	1.01 ± 0.036	0.987 ± 0.04	0.978 ± 0.063	0.953 ± 0.034	0.976 ± 0.045	0.963 ± 0.065	1 ± 0.042	0.971 ± 0.028						
A0A087X1E4|P53365|P53365-3 (UniProt P53365)	0.956 ± 0.05	0.853 ± 0.057	0.972 ± 0.052	0.963 ± 0.08	0.913 ± 0.088	0.906 ± 0.1	0.861 ± 0.14	0.889 ± 0.068						
E9PFN5|Q9Y2Q3 (UniProt Q9Y2Q3)	0.922 ± 0.042	0.934 ± 0.038	0.895 ± 0.036	0.906 ± 0.043	0.887 ± 0.042	0.888 ± 0.031	0.829 ± 0.082	0.86 ± 0.079						
F8VTV8|F8VWX7|F8VYH9|P11802 (UniProt P11802)	0.977 ± 0.13	1.06 ± 0.048	0.999 ± 0.041	1.05 ± 0.071	1.06 ± 0.056	1.02 ± 0.049	0.995 ± 0.04	0.973 ± 0.015						
H0YIE9|O94952|O94952-1|Q4G104 (UniProt O94952)	1.19 ± 0.045	1.03 ± 0.091	1.05 ± 0.013	1.04 ± 0.12	1.12 ± 0.014	0.978 ± 0.078	1.08 ± 0.035	0.921 ± 0.089						
E7EN86|P52747|P52747-2|P52747-3 (UniProt P52747)	1.06 ± 0.038	1.03 ± 0.024	0.988 ± 0.058	0.94 ± 0.013	0.988 ± 0.076	0.939 ± 0.055	1.03 ± 0.013	1.02 ± 0.045						
B9ZVT1|Q8IXT5 (UniProt Q8IXT5)	1.02 ± 0.081	1.13 ± 0.19	1.21 ± 0.078	1.28 ± 0.25	1.29 ± 0.29	1.3 ± 0.32	1.45 ± 0.47	1.48 ± 0.39						
C9JWG0|Q16851-2 (UniProt Q16851)	1.04 ± 0.03	1.04 ± 0.052	1 ± 0.046	1.01 ± 0.071	1.01 ± 0.042	1.01 ± 0.067	0.998 ± 0.057	0.983 ± 0.065						
B4DJL6|Q96SY0|B4DVT3|H3BRY6|Q96SY0-3|Q96SY0-4 (UniProt Q96SY0)	1.03 ± 0.049	1.03 ± 0.035	1.03 ± 0.064	1.07 ± 0.051	1.03 ± 0.058	1.09 ± 0.025	1.07 ± 0.086	1.05 ± 0.066						
H0YEN5|P15880 (UniProt P15880)	0.979 ± 0.063	1.01 ± 0.1	0.965 ± 0.14	0.936 ± 0.19	0.848 ± 0.21	0.836 ± 0.21	0.738 ± 0.17	0.774 ± 0.2						
B1AL05|H0Y6Y8|H0YBU8|Q8N983|Q8N983-2|Q8N983-3|Q8N983-4|Q8N983-6|Q8N983-7 (UniProt Q8N983)	1.08 ± 0.21	1.07 ± 0.17	1.37 ± 0.45	1.75 ± 0.66	1.71 ± 0.69	1.57 ± 0.65	1.38 ± 0.47	1.59 ± 0.65						

Target	NP40-soluble protein abundance (guanosine triphosphate; concentration: 0.1mM)	NP40-soluble protein abundance (guanosine triphosphate; concentration: 0.5mM)	NP40-soluble protein abundance (guanosine triphosphate; concentration: 1mM)	NP40-soluble protein abundance (guanosine triphosphate; concentration: 2mM)	NP40-soluble protein abundance (guanosine triphosphate; concentration: 4mM)	NP40-soluble protein abundance (guanosine triphosphate; concentration: 6mM)	NP40-soluble protein abundance (guanosine triphosphate; concentration: 8mM)	NP40-soluble protein abundance (guanosine triphosphate; concentration: 10mM)	NP40-soluble protein abundance (adenosine triphosphate; concentration: 1mM)	NP40-soluble protein abundance (adenosine triphosphate; concentration: 2mM)	NP40-soluble protein abundance (adenosine triphosphate; concentration: 4mM)	NP40-soluble protein abundance (adenosine triphosphate; concentration: 6mM)	NP40-soluble protein abundance (adenosine triphosphate; concentration: 8mM)	NP40-soluble protein abundance (adenosine triphosphate; concentration: 10mM)
F8VQE1|Q9UHB6|Q9UHB6-2|Q9UHB6-4|Q9UHB6-5 (UniProt Q9UHB6)	0.977 ± 0.045	0.955 ± 0.12	1.16 ± 0.11	1.16 ± 0.1	1.35 ± 0.12	1.71 ± 0.067	1.95 ± 0.29	2.21 ± 0.23						
D6RAN8|H7C5U8|Q9P0M9 (UniProt Q9P0M9)	1.09 ± 0.38	1.2 ± 0.5	1.53 ± 0.78	1.81 ± 0.82	1.91 ± 0.83	1.72 ± 0.79	1.64 ± 0.79	1.58 ± 0.84						
A0A087X1B9|P02792 (UniProt P02792)	1.09 ± 0.16	1.03 ± 0.21	1.44 ± 0.11	1.55 ± 0.054	1.64 ± 0.14	1.465 ± 0.0048	1.43 ± 0.17	1.68 ± 0.12						
F8VU90|Q9NYL4|Q9NYL4-2 (UniProt Q9NYL4)	0.972 ± 0.06	0.968 ± 0.052	1.04 ± 0.018	1.03 ± 0.065	1.05 ± 0.033	0.996 ± 0.078	0.922 ± 0.041	0.995 ± 0.065						
A0A087WVC1|Q9BQ39 (UniProt Q9BQ39)	1.19 ± 0.051	1.25 ± 0.055	1.4 ± 0.089	1.89 ± 0.23	2.57 ± 0.26	3.29 ± 0.3	3.85 ± 0.56	4.45 ± 0.47						
A8MQB8|G3V0J0|Q06787|Q06787-2|Q06787-3|Q06787-4|Q06787-5|Q06787-6|Q06787-7|Q06787-8|Q06787-9 (UniProt Q06787)	1.05 ± 0.041	1.15 ± 0.048	1.05 ± 0.065	1.24 ± 0.0061	1.41 ± 0.093	1.71 ± 0.037	1.8 ± 0.048	2.1 ± 0.11						
H0Y362|Q8NEW0 (UniProt Q8NEW0)	1.21 ± 0.043	1.14 ± 0.018	1.14 ± 0.026	1.13 ± 0.1	1.05 ± 0.062	1.05 ± 0.11	1.04 ± 0.055	0.959 ± 0.013						
A8MQ02|J3KN01|P55196|P55196-3|P55196-5 (UniProt P55196)	1.15 ± 0.16	0.987 ± 0.079	1 ± 0.038	1.05 ± 0.14	1.18 ± 0.34	1.18 ± 0.21	1.16 ± 0.14	1.13 ± 0.078						
A0A0X1KG71|Q8WX92 (UniProt Q8WX92)	0.9588 ± 0.0051	0.964 ± 0.014	0.9785 ± 0.0083	0.973 ± 0.016	0.957 ± 0.025	0.96 ± 0.012	0.936 ± 0.024	0.946 ± 0.02						
E9PHG5|Q6UW02|Q6UW02-2 (UniProt Q6UW02)	1.1 ± 0.21	1.04 ± 0.17	1.01 ± 0.075	1.04 ± 0.061	0.955 ± 0.16	0.984 ± 0.14	0.882 ± 0.25	0.884 ± 0.14						
F2Z2Y4|O00764|O00764-2 (UniProt O00764)	1 ± 0.072	1.01 ± 0.09	0.942 ± 0.055	0.918 ± 0.095	0.905 ± 0.071	0.91 ± 0.08	0.88 ± 0.063	0.868 ± 0.086						
A0A0A0MRF6|Q99996|Q99996-2|Q99996-3|Q99996-5|Q99996-6 (UniProt Q99996)	1.03 ± 0.014	1.05 ± 0.017	1.08 ± 0.049	1.1 ± 0.056	1.15 ± 0.09	1.14 ± 0.095	1.18 ± 0.14	1.12 ± 0.13						
F5H8D7|P18887 (UniProt P18887)	0.976 ± 0.073	1.02 ± 0.085	1.04 ± 0.081	1 ± 0.1	1.03 ± 0.098	1.06 ± 0.1	1.13 ± 0.1	1.1 ± 0.12						
A0A087WYN9|Q7Z478 (UniProt Q7Z478)	1.34 ± 0.086	1.69 ± 0.26	1.66 ± 0.28	1.77 ± 0.29	1.8 ± 0.23	1.84 ± 0.27	1.86 ± 0.27	1.86 ± 0.19						
E9PCH4|Q8TEU7|Q8TEU7-4 (UniProt Q8TEU7+E9PCH4)	0.967 ± 0.021	0.9825 ± 0.0063	0.968 ± 0.023	0.96 ± 0.02	0.981 ± 0.016	0.969 ± 0.038	1.0058 ± 0.00029	0.9592 ± 0.0034						
